Measured values from PubChem BioAssay (NCI).
Compounds without any hit were thinned out: in the full panel of roughly 83,000, 20% have a hit.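 Note: values are percent growth. 100 is the growth of untreated cells, values between 100 and 0 indicate rising inhibition; between -100 and 0 indicates cell death.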 Active and inactive are the calls of the source. How the source made its calls: active means growth percent below 10; inactive means the rest.

What was measured:
Test in all cases: NCI-60 one-dose screen, 48 h (100 = growth as untreated, 0 = no growth, -100 = all killed)
Conditions in all cases: 10 µM
DU-145 prostate = tested on: DU-145 prostate
K-562 leukemia = tested on: K-562 leukemia
MALME-3M melanoma = tested on: MALME-3M melanoma
MDA-MB-231 breast = tested on: MDA-MB-231 breast
SF-268 CNS = tested on: SF-268 CNS
SF-295 CNS = tested on: SF-295 CNS
SF-539 CNS = tested on: SF-539 CNS
UACC-257 melanoma = tested on: UACC-257 melanoma
M14 melanoma = tested on: M14 melanoma
RXF 393 renal = tested on: RXF 393 renal

Measured: growth

COc1ccc2nc(/C=C/c3ccc(N(C)C)cc3)sc2c1
inactive: DU-145 prostate 111% | K-562 leukemia 73.5% | MALME-3M melanoma 97.4% | MDA-MB-231 breast 95.6% | SF-268 CNS 102% | SF-295 CNS 93.1% | SF-539 CNS 103% | UACC-257 melanoma 119% | M14 melanoma 103%

C=CCNC(=S)NN
inactive: DU-145 prostate 92.5% | K-562 leukemia 52.4% | MALME-3M melanoma 79.7% | MDA-MB-231 breast 90.9% | RXF 393 renal 105% | SF-268 CNS 95.8% | SF-295 CNS 88.8% | SF-539 CNS 95.1% | UACC-257 melanoma 50.7% | M14 melanoma 97.9%

O=c1ccc2nc(-c3ccccc3)nn(-c3ccccc3)c-2c1
active: DU-145 prostate -95.4% | K-562 leukemia -39% | MALME-3M melanoma -92.5% | RXF 393 renal -92.8% | UACC-257 melanoma -97.3%
inactive: MDA-MB-231 breast 76.3% | SF-268 CNS 70.5% | SF-295 CNS 23.9% | SF-539 CNS 105% | M14 melanoma 51.2%

COc1ccc(-c2nnc(COc3ccc(NC(=O)Nc4ccccc4)cc3F)o2)cc1
inactive: DU-145 prostate 83.3% | K-562 leukemia 71.8% | MALME-3M melanoma 84.1% | MDA-MB-231 breast 74.8% | RXF 393 renal 94.5% | SF-268 CNS 78.6% | SF-295 CNS 98.6% | SF-539 CNS 86.4% | UACC-257 melanoma 96.8% | M14 melanoma 89.8%

CCCCCCCCCCCCCC[n+]1ccccc1
active: DU-145 prostate -48.6% | K-562 leukemia 0.808% | MALME-3M melanoma -50.8% | MDA-MB-231 breast -62.6% | RXF 393 renal -69.6% | SF-268 CNS -37.3% | SF-295 CNS -89.8% | SF-539 CNS -30.7% | UACC-257 melanoma -70.8% | M14 melanoma -33.5%

COc1ccc2nc(-c3ccccc3)cc(C(C)=O)c2c1
inactive: DU-145 prostate 107% | K-562 leukemia 84.1% | MALME-3M melanoma 86.5% | MDA-MB-231 breast 89.5% | RXF 393 renal 102% | SF-268 CNS 96.1% | SF-295 CNS 96.3% | SF-539 CNS 86.1% | UACC-257 melanoma 99.9% | M14 melanoma 95.3%

CC(=O)c1ccc(NCn2nc(-c3ccc(Cl)cc3)oc2=S)cc1
inactive: DU-145 prostate 109% | K-562 leukemia 88.1% | MALME-3M melanoma 114% | MDA-MB-231 breast 87.8% | RXF 393 renal 117% | SF-268 CNS 109% | SF-295 CNS 102% | SF-539 CNS 95% | UACC-257 melanoma 93% | M14 melanoma 104%

CC(C)OP(=O)(O)c1ncc(-c2ccc(C(F)(F)F)cc2)c(NC2CCCCCC2)n1
active: MALME-3M melanoma 5.39%
inactive: DU-145 prostate 90.1% | K-562 leukemia 36.3% | MDA-MB-231 breast 89.9% | RXF 393 renal 90.1% | SF-268 CNS 75.6% | SF-295 CNS 11.5% | SF-539 CNS 92.4% | UACC-257 melanoma 28.6% | M14 melanoma 53.7%

c1ccc(CNc2nc(Nc3ccc(-c4nc5ccccc5[nH]4)cc3)c3cn[nH]c3n2)cc1
inactive: DU-145 prostate 25.5% | SF-268 CNS 22.1%
active: K-562 leukemia -17% | MALME-3M melanoma -23.5% | MDA-MB-231 breast -11.1% | RXF 393 renal -68.3% | SF-295 CNS -44.5% | SF-539 CNS 1.69% | UACC-257 melanoma -33.3% | M14 melanoma -34.6%

C/C(=N/NC(=O)c1sc(=S)n(C)c1N)c1cc2cc(Cl)ccc2o1
active: UACC-257 melanoma 5.89%
inactive: DU-145 prostate 87.2% | K-562 leukemia 72.8% | MALME-3M melanoma 113% | MDA-MB-231 breast 68.9% | SF-268 CNS 80.2% | SF-295 CNS 109% | SF-539 CNS 99.2% | M14 melanoma 91.7%

CCc1ccc(-c2nnc(COc3ccc(-c4nc5cc(Cl)c(Cl)cc5[nH]4)cc3OC)o2)cc1
inactive: DU-145 prostate 66.6% | K-562 leukemia 15.5% | MALME-3M melanoma 57.9% | MDA-MB-231 breast 58% | RXF 393 renal 46% | SF-268 CNS 99.1% | SF-295 CNS 88.2% | SF-539 CNS 26.1% | UACC-257 melanoma 91.4% | M14 melanoma 52.6%

Cc1ccccc1[P+](Cc1ccccc1)(c1ccccc1)c1ccccc1
inactive: DU-145 prostate 41% | MDA-MB-231 breast 40.7% | RXF 393 renal 64.6% | SF-268 CNS 33.9% | SF-295 CNS 11% | SF-539 CNS 35.4% | M14 melanoma 15.1%
active: K-562 leukemia 7.69% | MALME-3M melanoma -1.44% | UACC-257 melanoma -26.7%

COc1cc(-c2nc3ccc(C)cc3[nH]2)ccc1OCC(=O)N=Nc1c(O)[nH]c2ccccc12
inactive: UACC-257 melanoma 13.8%
active: DU-145 prostate 2.84% | K-562 leukemia -62.9% | MALME-3M melanoma -68.8% | MDA-MB-231 breast -81.2% | RXF 393 renal -9.89% | SF-268 CNS -35.6% | SF-295 CNS -52.8% | SF-539 CNS -88.5% | M14 melanoma -72.8%

O=C(Nc1cccc(Cl)c1)Nc1cc2ncncc2cc1OCc1cccc(F)c1
inactive: DU-145 prostate 18.9% | MALME-3M melanoma 10.8% | MDA-MB-231 breast 27.2% | RXF 393 renal 31.5% | SF-268 CNS 26.6% | SF-539 CNS 36%
active: K-562 leukemia 8.22% | SF-295 CNS 7.22% | UACC-257 melanoma -34.2% | M14 melanoma -18.2%

Nc1ccc(Sc2ccc3c4c2cccc4c(=O)n2c4ccccc4nc32)cc1
inactive: DU-145 prostate 39.3% | K-562 leukemia 60.3% | MALME-3M melanoma 34% | MDA-MB-231 breast 54.4% | RXF 393 renal 72.6% | SF-268 CNS 59.4% | SF-295 CNS 12% | SF-539 CNS 48.5% | UACC-257 melanoma 71% | M14 melanoma 45.4%

CC(C)C[C@H](NC(=O)Cn1ccc2ccccc2c1=O)B(O)O
inactive: DU-145 prostate 73.5% | K-562 leukemia 64% | MALME-3M melanoma 39.6% | MDA-MB-231 breast 88% | RXF 393 renal 10.3% | SF-268 CNS 79.6% | SF-295 CNS 69.5% | SF-539 CNS 15.9% | UACC-257 melanoma 42.1% | M14 melanoma 56%

CCN(CC)c1ccc(/C=C/C2=[N+](C)c3ccccc3C2(C)C)c(C)c1
inactive: DU-145 prostate 20.3% | RXF 393 renal 29.5% | SF-268 CNS 22.7% | SF-539 CNS 18% | M14 melanoma 10.5%
active: K-562 leukemia 6.13% | MALME-3M melanoma -33.4% | MDA-MB-231 breast -1.06% | SF-295 CNS 4.27% | UACC-257 melanoma -15.9%

C=C1C(=O)O[C@H]2[C@H]1CC/C(COC(=O)OCCCCCOC(=O)OC/C1=C/CC[C@@]3(C)O[C@H]3[C@H]3OC(=O)C(=C)[C@@H]3CC1)=C\CC[C@@]1(C)O[C@@H]21
active: DU-145 prostate -4.53% | K-562 leukemia 1.11% | MALME-3M melanoma -30.1% | MDA-MB-231 breast -87% | RXF 393 renal -69.8% | SF-268 CNS 7.62% | SF-539 CNS -33.1% | UACC-257 melanoma -87% | M14 melanoma -45.5%
inactive: SF-295 CNS 45.4%

O=[N+]([O-])C1CC2C=CC1C2 (configuration not stated)
inactive: DU-145 prostate 94.7% | K-562 leukemia 101% | MDA-MB-231 breast 111% | RXF 393 renal 99% | SF-268 CNS 89.6% | SF-295 CNS 92.8% | SF-539 CNS 102% | UACC-257 melanoma 105% | M14 melanoma 98.7%

C/C(=N\NC(=O)c1sc(=S)n(C)c1N)c1cc2ccccc2o1
active: K-562 leukemia -10.9% | SF-295 CNS -20.6%
inactive: DU-145 prostate 77.4% | MALME-3M melanoma 99.3% | MDA-MB-231 breast 36% | SF-268 CNS 55.9% | SF-539 CNS 71.9% | UACC-257 melanoma 56.5% | M14 melanoma 40.8%

NC(=O)C12C(=O)NC(=O)C1(C(=O)O)C21CCCC1 (configuration not stated)
inactive: DU-145 prostate 133% | K-562 leukemia 108% | MDA-MB-231 breast 98.9% | RXF 393 renal 122% | SF-268 CNS 114% | SF-295 CNS 110% | SF-539 CNS 113% | UACC-257 melanoma 103% | M14 melanoma 105%

COc1ccc(C2=Cc3ccc(OC(C)=O)cc3OC2)cc1
inactive: DU-145 prostate 90.2% | K-562 leukemia 72.3% | MDA-MB-231 breast 52.5% | RXF 393 renal 94.7% | SF-268 CNS 87.9% | SF-295 CNS 104% | SF-539 CNS 85.7% | UACC-257 melanoma 99.7% | M14 melanoma 122%

COc1ccc(/C=C(\c2cc(OC)c(OC)c(OC)c2)c2nnc(-c3cccs3)o2)cc1
inactive: DU-145 prostate 77% | K-562 leukemia 89.5% | MDA-MB-231 breast 71.7% | RXF 393 renal 49.2% | SF-268 CNS 42% | SF-295 CNS 73.4% | SF-539 CNS 47.6% | UACC-257 melanoma 76.5% | M14 melanoma 93.2%

C(=C\c1nc2ccccc2s1)/c1ccc(N2CCOCC2)s1
inactive: DU-145 prostate 92.4% | K-562 leukemia 31.8% | MALME-3M melanoma 103% | MDA-MB-231 breast 75.5% | SF-268 CNS 98.2% | SF-295 CNS 69% | SF-539 CNS 81.1% | UACC-257 melanoma 90.2% | M14 melanoma 36.6%

O=C(/C=C/c1nnc2n(Cc3ccccc3)c(=O)c3c4c(sc3n12)CCCC4)c1ccccc1
active: K-562 leukemia 5.09%
inactive: DU-145 prostate 121% | MDA-MB-231 breast 106% | RXF 393 renal 98.3% | SF-268 CNS 75.5% | SF-295 CNS 40.4% | SF-539 CNS 99.6% | UACC-257 melanoma 86.5% | M14 melanoma 92.7%

CCN1CCOC1C(C)C (configuration not stated)
inactive: DU-145 prostate 110% | K-562 leukemia 90.3% | MDA-MB-231 breast 99.2% | RXF 393 renal 109% | SF-268 CNS 102% | SF-295 CNS 105% | SF-539 CNS 95% | UACC-257 melanoma 104% | M14 melanoma 93.7%

O=[N+]([O-])c1ccc(S(=O)(=O)OCCCCOS(=O)(=O)c2ccc([N+](=O)[O-])cc2)cc1
inactive: DU-145 prostate 107% | K-562 leukemia 94.7% | MDA-MB-231 breast 106% | RXF 393 renal 112% | SF-268 CNS 106% | SF-295 CNS 105% | SF-539 CNS 104% | UACC-257 melanoma 108% | M14 melanoma 104%

CCSc1nc2c([nH]1)c(=O)n(C)c(=S)n2C
inactive: DU-145 prostate 112% | K-562 leukemia 115% | MDA-MB-231 breast 116% | RXF 393 renal 117% | SF-268 CNS 106% | SF-295 CNS 114% | SF-539 CNS 97.9% | UACC-257 melanoma 108% | M14 melanoma 109%

COC1OC2COC(c3ccccc3)OC2C(=O)C1NC(=O)c1ccccc1 (configuration not stated)
inactive: DU-145 prostate 95.6% | K-562 leukemia 127% | MDA-MB-231 breast 94.1% | RXF 393 renal 122% | SF-268 CNS 99.1% | SF-295 CNS 88.5% | SF-539 CNS 101% | UACC-257 melanoma 104% | M14 melanoma 99.8%
